Compounds without any hit were thinned out: in the full panel of roughly 79,000, 15% have a hit. Active and inactive are the calls of the source. Cut-off read from the data, not from the text of the source: active = growth inhibition above about 70%; inactive = the rest.
Experiments:
[1] = NCI Yeast Anticancer Drug Screen. Data for the rad50 strain (AID 155);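 note: 0% = growth of vehicle-only cultures of the same strain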; conditions: S. cerevisiae rad50 strain growth inhibition; at 50.0 µM; active compounds read high
Summary of the method: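 Compounds were tested on a yeast strain with an engineered DNA damage repair alteration; the reported value is growth inhibition normalised to vehicle treatment.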

[2] = NCI Yeast Anticancer Drug Screen. Data for the mec2-1 strain (AID 157); conditions: S. cerevisiae mec2-1 strain, at 50.0 µM, active compounds read high
Summary of the method: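 Strain: mec2-1 (DNA repair/cell cycle alteration). Compound exposure, then growth measured; inhibition expressed relative to vehicle.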

[3] = NCI Yeast Anticancer Drug Screen. Data for the sgs1 mgt1 strain (AID 161);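 note: 0% = growth of cultures given vehicle only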; conditions: S. cerevisiae sgs1 mgt1 strain, at 50.0 µM, active compounds read high
Summary of the method: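 Read-out: growth inhibition vs vehicle controls. Cells: mutant yeast strain deficient in DNA damage repair.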

[4] = NCI Yeast Anticancer Drug Screen. Data for the cln2 rad14 strain (AID 165);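 note: 0% = growth equal to vehicle treated cultures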; conditions: S. cerevisiae cln2 rad14 strain, at 50.0 µM, active compounds read high
Summary of the method: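 Compounds are applied to the cln2 rad14 yeast strain, and growth is then compared with that of vehicle-treated cultures to give inhibition.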

[5] = NCI Yeast Anticancer Drug Screen. Data for the bub3 strain (AID 167); conditions: S. cerevisiae bub3 mutant strain, at 50.0 µM, active compounds read high
Summary of the method: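 Growth of a checkpoint-deficient yeast mutant is measured after compound exposure. Values represent inhibition relative to vehicle.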

[6] = NCI Yeast Anticancer Drug Screen. Data for the mlh1 rad18 strain (AID 175); conditions: S. cerevisiae mlh1 rad18 strain growth inhibition; at 50.0 µM; active compounds read high
Summary of the method: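 Read-out is yeast growth inhibition, calculated against vehicle-only controls. The compound was applied to a strain engineered with DNA damage repair alterations.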

Measured: growth inhibition

CC1OC(OCC2COC(O)(Oc3c(-c4ccc(O)c(O)c4)oc4cc(O)cc(O)c4c3=O)C(O)C2O)C(O)C(O)C1O (stereo not given)
inactive: [1] 20.1% | [2] -29.4% | [3] -15.8% | [4] 0.6% | [5] 8.05% | [6] 13.9%

CC(C)(C)SC(=S)SCC(=O)c1cc2cc(Br)ccc2o1
inactive: [1] -19.7% | [2] -25.6% | [3] -11.5% | [4] -3.25% | [5] -16.9% | [6] -8.5%

CC(=O)OCC1OC(OC(C)=O)C(Nc2ncnc3nc[nH]c23)C(OC(C)=O)C1OC(C)=O (stereo not given)
inactive: [1] 28.1% | [2] 23.9% | [3] 49.9% | [4] 11.6% | [5] 16.5% | [6] 37.8%

CCOC(=O)C1CC(=O)C2/C(=C(\O)c3ccccc3)C=C([N+](=O)[O-])C1C2[N+](=O)[O-] (stereo not given)
inactive: [1] 3% | [2] 3.65% | [3] -13.6% | [4] -1.25% | [5] 3.6% | [6] -1.2%

O=C(NCCc1ccccc1)c1ccc2ccccc2n1
inactive: [1] 65.3% | [2] 53.3% | [3] 63.7% | [4] 52.1%
active: [5] 87.5% | [6] 84.5%

c1ccc(CC2NCCc3c2[nH]c2ccccc32)cc1 (stereo not given)
inactive: [1] -14.2% | [2] 2.9% | [3] -5.05% | [4] -6.2% | [5] -11.9% | [6] 1.5%

CC1(C)OC2OC(C3CC3)C(OCc3ccccc3)C2O1 (stereo not given)
inactive: [1] -4.35% | [2] -1.05% | [3] -7.55% | [4] -16% | [5] -10.7% | [6] -6.5%

Cc1cc(OCCCCCCC[N+](C)(C)Cc2ccc([N+](=O)[O-])o2)c(C(C)C)cc1Cl
active: [1] 99.6% | [2] 99.8% | [3] 99.8% | [4] 99.6% | [5] 99.5% | [6] 99.7%

CNS(=O)(=O)c1ccc(C)cc1
inactive: [1] 2.15% | [2] -6% | [3] 0.6% | [4] 3.25% | [5] 0.45% | [6] 0.35%

N#CCCSC(=S)C1CCCCC1=N (stereo not given)
inactive: [1] -5.3% | [2] 0.8% | [3] 12.8% | [4] -112% | [5] -24.9% | [6] -2.25%

COc1ccc(C(=CC2=CC(=O)C3=C(CCCC3)C2=O)c2ccc(OC)cc2)cc1
inactive: [1] 19.8% | [2] -4.25% | [3] -4.6% | [4] -3.7% | [5] 0.55% | [6] 7.2%

O=C(O)c1ccc(Nc2nc3ccccc3nc2-c2cccs2)cc1
inactive: [1] 2.9% | [2] 18.6% | [3] 5.95% | [4] 20.7% | [5] 12.2% | [6] -9.7%

O=c1[nH]c(=S)c2cncnc2n1C1OC(CO)C(O)C1O (stereo not given)
inactive: [1] 15.8% | [2] 11.8% | [3] -6.6% | [4] 10.2% | [5] -28.3% | [6] -26.4%

O=C(CN1C(=O)CC(c2ccccc2)(c2ccccc2)C1=O)N1CCN(CCO)CC1
inactive: [1] -0.35% | [2] -4.6% | [3] -22.1% | [4] -5.25% | [5] -16.2% | [6] 2.3%

COc1cccc(CC(=O)O)c1OC
inactive: [1] 22.9% | [2] -4.75% | [3] -12% | [4] 1.8% | [5] -3.5% | [6] 12.6%

O=S(O)CCCCCSSCCCCSSCCCCCS(=O)O
inactive: [1] 7.6% | [2] -0.15% | [3] 11.5% | [4] 10.3% | [5] 12.8% | [6] 27.4%

COC(=O)C(CC(=O)[C@H]1CC[C@H]2[C@@H]3CC=C4C[C@@H](OC(C)=O)CC[C@]4(C)[C@H]3CC[C@]12C)OC (stereo not given in full)
inactive: [1] 11.8% | [2] 8.6% | [3] 15.2% | [4] 2.45% | [5] -22.4% | [6] 9%

O=C(O)c1ccc(/C=N\N(CCO)C2=NCCN2)cc1
inactive: [1] 0% | [2] -4% | [3] -23.8% | [4] -31.5% | [5] -0.35% | [6] 6.4%

CC(=O)/C(=C\c1ccc([N+](=O)[O-])cc1)C(=O)CCN(C)C
inactive: [1] 5.25% | [2] 28.1% | [3] 34.9% | [4] -5.3% | [5] 13.4% | [6] -41.2%

O=C1N(Cc2ccccc2)CC2CCc3c(ccc4ccccc34)N12 (stereo not given)
inactive: [1] 11% | [2] -12.9% | [3] -1.3% | [4] -3.85% | [5] 4.85% | [6] 4.75%

O=c1ccc2c(-c3ccccc3S(=O)(=O)O)c3ccc(O)c(O)c3oc-2c1O
inactive: [1] 3.45% | [2] 13.3% | [3] -4.4% | [4] 11% | [5] 15.6% | [6] 4.4%

Cn1cnc2cc(N3CCOCC3)c([N+](=O)[O-])cc2c1=O
inactive: [1] 17.4% | [2] 12% | [3] -0.7% | [4] 12.8% | [5] -1.9% | [6] 17.8%

Cc1ccc(C2=CSC3=NCCN23)cc1Cl
inactive: [1] -29.9% | [2] -43.8% | [3] 5.3% | [4] -6.3% | [5] -17.9% | [6] 23.4%

COC1OC(COC(=O)c2ccccc2)C(OC(=O)c2ccccc2)C(OC(=O)c2ccccc2)C1OC(=O)c1ccccc1 (stereo not given)
inactive: [1] -1.3% | [2] -30.8% | [3] -13.6% | [4] -9.4% | [5] -29.8% | [6] -14.8%

CC1=CC2OC3C(OC(=O)c4ccccc4)C(OC(=O)c4ccccc4)C(C)(C2(COC(=O)c2ccccc2)CC1)C31CO1 (stereo not given)
inactive: [1] 6.3% | [2] -3.1% | [3] 1.55% | [4] 7.8% | [5] 4.85% | [6] 17.7%

CCOC(CN=CC1CCC=CO1)OCC (stereo not given)
inactive: [1] 10.9% | [2] -5.35% | [3] 2.85% | [4] -1.55% | [5] -1.5% | [6] 6.65%

Cc1cccc(O)c1C(=O)O
inactive: [1] -8.15% | [2] -12% | [3] -15.6% | [4] -9.45% | [5] 9.05% | [6] -0.25%

CC(=O)Nc1ccc(-c2cn3ccccc3n2)cc1
inactive: [1] 6.6% | [2] -1.5% | [3] 20.7% | [4] 25.6% | [5] 13.7% | [6] 21.8%

CCOC(=O)CCC(C(=O)OCC)c1nc2ccccc2[nH]c1=O (stereo not given)
inactive: [1] 12.6% | [2] 11.9% | [3] 12.6% | [4] -2.75% | [5] 14.1% | [6] 14.2%

COc1ccc(C(=Nc2ccc(C)cc2)c2ccccc2)cc1
inactive: [1] -2.1% | [2] 7.2% | [3] -6.05% | [4] -43.6% | [5] -9.1% | [6] -15.6%

O=C1CCCNC(=O)CCCN1
inactive: [1] 15% | [2] -9.55% | [3] -5.45% | [4] -40.5% | [5] -14.3% | [6] -5.9%

CCC(=O)c1ccc(OC(C)=O)cc1
inactive: [1] 36% | [2] -4.75% | [3] -4.85% | [4] -23.4% | [5] 5.7% | [6] 4.65%

CCOC(=O)c1ccc(CS(=O)c2ccccc2)c([N+](=O)[O-])c1 (stereo not given)
inactive: [1] 14.7% | [2] -4.75% | [3] 20.6% | [4] 3.55% | [5] 58.1% | [6] 18.2%

CCCCCSc1ncnc2c1ncn2CO
inactive: [1] 0.9% | [2] 18.1% | [3] 7.45% | [4] 9.75% | [5] 42.7% | [6] 3.6%

O=C(N/N=C/c1ccccc1)c1c(-c2cccnc2)cnc2ccccc12
inactive: [1] -12.8% | [2] -9.3% | [3] -10.6% | [4] 10.9% | [5] 12.3% | [6] 14.3%

Fc1ccc2c(c1)Nc1ccccc1S2
inactive: [1] -6.1% | [2] -1.95% | [3] 7.65% | [4] -8.85% | [5] -16% | [6] -14.6%

CC1(C)C(O)C(C)(C)C1O (stereo not given)
inactive: [1] 17.1% | [2] -17.6% | [3] 7.8% | [4] 6.95% | [5] 11.2% | [6] 10.2%

COc1ccc(C(=O)C(c2ccccc2)c2ccccc2)cc1
inactive: [1] 6.65% | [2] 1.95% | [3] -13.2% | [4] 4.35% | [5] 9.25% | [6] 6%

CC1CC(C)OC(C)(Cc2ccccc2)O1 (stereo not given)
inactive: [1] 23.8% | [2] 20.4% | [3] 25.6% | [4] -19.9% | [5] -2.15% | [6] -13.9%

OC1CC=CC1
inactive: [1] 2.45% | [2] -3.5% | [3] -4.6% | [4] 0.35% | [5] 8.25% | [6] -12.8%
